From ChEMBL document CHEMBL4808148, “HDAC6 screening dataset using tau-based substrate in an enzymatic assay yields selective inhibitors and activators” (2021)
Among all 5,600 compounds or so, about 150 (2.7%) showed an effect of 50% or more. This is one part of a sample in which strong results are shown more often than they occur.

Tests used:
[1] = target: T1, Protein deacetylase HDAC6 (Homo sapiens) (UniProt Q9UBN7); settings: at 10 µM
T1 sequence (whole entry): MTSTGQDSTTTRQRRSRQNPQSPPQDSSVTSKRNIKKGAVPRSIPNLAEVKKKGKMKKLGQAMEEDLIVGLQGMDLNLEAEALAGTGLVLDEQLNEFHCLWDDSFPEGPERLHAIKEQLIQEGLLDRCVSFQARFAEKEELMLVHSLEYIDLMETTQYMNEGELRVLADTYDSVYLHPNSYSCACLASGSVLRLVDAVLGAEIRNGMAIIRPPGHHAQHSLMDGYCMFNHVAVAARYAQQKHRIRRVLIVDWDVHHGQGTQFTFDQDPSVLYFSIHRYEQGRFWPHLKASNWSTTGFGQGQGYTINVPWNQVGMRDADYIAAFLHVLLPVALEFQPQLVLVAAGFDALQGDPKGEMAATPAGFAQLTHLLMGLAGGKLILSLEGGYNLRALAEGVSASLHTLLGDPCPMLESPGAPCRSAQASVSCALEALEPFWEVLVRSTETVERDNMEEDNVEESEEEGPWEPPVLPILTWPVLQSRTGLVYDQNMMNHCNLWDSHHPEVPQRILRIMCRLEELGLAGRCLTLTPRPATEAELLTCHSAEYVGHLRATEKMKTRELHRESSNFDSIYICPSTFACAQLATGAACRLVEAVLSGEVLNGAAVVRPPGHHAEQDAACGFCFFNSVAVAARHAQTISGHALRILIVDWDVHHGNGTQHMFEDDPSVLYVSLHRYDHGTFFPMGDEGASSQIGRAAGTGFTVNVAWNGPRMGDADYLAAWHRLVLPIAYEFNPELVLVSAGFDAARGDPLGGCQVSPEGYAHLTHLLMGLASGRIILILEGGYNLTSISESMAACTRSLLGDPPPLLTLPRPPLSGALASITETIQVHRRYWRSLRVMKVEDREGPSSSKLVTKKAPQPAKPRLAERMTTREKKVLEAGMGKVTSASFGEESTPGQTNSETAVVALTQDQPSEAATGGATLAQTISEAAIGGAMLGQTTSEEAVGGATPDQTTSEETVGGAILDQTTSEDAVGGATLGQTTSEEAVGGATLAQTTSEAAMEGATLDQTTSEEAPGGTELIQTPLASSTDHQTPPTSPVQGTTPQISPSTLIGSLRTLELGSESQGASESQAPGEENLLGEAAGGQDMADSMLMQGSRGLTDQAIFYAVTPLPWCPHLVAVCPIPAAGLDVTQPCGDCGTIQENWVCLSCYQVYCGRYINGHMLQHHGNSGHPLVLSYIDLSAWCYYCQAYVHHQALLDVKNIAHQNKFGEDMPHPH

[2] = target: Protein deacetylase HDAC6 (Homo sapiens) (UniProt Q9UBN7); settings: at 10 µM; remark: listed apart in the source

Row | Compound | inhibition [1] | inhibition [2]
1 | CCOC(=O)c1cc2ccc(O)cc2oc1=O | 86.3% | –
2 | COc1ccc(/C=C/C(=O)O)cc1 | -6.98% | –
3 | CCCCOC(=O)c1cc2c(cn1)[nH]c1ccccc12 | 36% | –
4 | O=C(O)c1cnn(-c2nc3cc(OC(F)(F)F)c(Cl)cc3[nH]2)c1 | 95.9% | –
5 | Cc1cc(=O)oc2cc(O)ccc12 | -0.81% | –
6 | O=C(CCCCCCCn1cc(-c2cccnc2)nn1)Nc1ccccc1-c1ccccc1 | -3.08% | –
7 | COc1ccc(-c2nc(N3CCOCC3)c3sc(CN(C)c4ncc(C(=O)NO)cn4)cc3n2)cn1 | 97.1% | –
8 | O=S(=O)(NCCCCCCc1ccccc1)c1cccc2c(Cl)cccc12 | -3.75% | –
9 | C[C@@]1(F)[C@H](O)[C@@H](CO)O[C@H]1n1ccc(N)nc1=O | -2.29% | –
10 | COC(=O)[C@H](Cc1cccc(C(=N)N)c1)[C@@H](C)NC(=O)c1ccc(-c2cc[n+]([O-])cc2)cc1 | -6.46% | –
11 | O=C(O)c1ccc2c(c1)nc(Nc1cccc(Cl)c1)c1ccncc12 | -4.86% | –
12 | O=C(O)C(O)C(O)C(O)C(O)CO (stereo unspecified) | -3.09% | –
13 | Cc1ncc(CO)c(/C=N/NC(=O)c2ccncc2)c1O | -0.7% | –
14 | c1ccc(-c2n[nH]c3c2oc2ccccc23)cc1 | 70.2% | –
15 | CC1(C)CCC(C)(C)c2cc(NC(=O)c3ccc(C(=O)O)cc3)ccc21 | -2.96% | –
16 | CCC(CC)Nc1cc(C)nc(Oc2c(C)cc(C)cc2C)c1C | -6.76% | –
17 | O=C(O)c1ccccc1 | 3.92% | –
18 | FC(F)(F)c1cccc(-c2noc(-c3cc(-c4ccccc4)c(C(F)(F)F)s3)n2)c1 | -4.64% | –
19 | COc1ccc([C@@H]2CC(=O)c3c(O)cc(O)cc3O2)cc1O | 31.5% | –

Row | Compound | inhibition [1] | inhibition [2]
20 | O=c1c(O[C@@H]2O[C@H](CO)[C@H](O)[C@H](O)[C@H]2O)c(-c2ccc(O)c(O)c2)oc2cc(O)cc(O)c12 | 11.7% | –
21 | COC[C@@H](c1ccc(C(F)(F)F)cc1)N1CCN(C2(C)CCN(C(=O)c3c(C)ncnc3C)CC2)C[C@@H]1C | 6.58% | –
22 | CCCC(=O)N1CCCN(c2nc(N)c3cc(OC)c(OC)cc3n2)CC1 | 15.5% | –
23 | O=c1c(-c2ccccc2)c1-c1ccccc1 | 10.5% | –
24 | O=C(CC(c1ccccc1)c1ccccc1)N1CCN(C(c2ccccc2)c2ccccc2)CC1 | -2.23% | –
25 | SPIRAMYCIN, CHEMBL6195749 | – | -1.63%
26 | NCc1ccc(S(N)(=O)=O)cc1 | 0.53% | –
27 | CCCCOCCOc1nc(-c2ccc(C(=O)O)c(F)c2)sc1C | 0.11% | –
28 | O=c1c(O)c(-c2ccc(O)cc2)oc2cc(O)cc(O)c12 | 47.1% | –
29 | COc1cc(C(=S)N2CCOCC2)cc(OC)c1OC | 97.4% | –
30 | Cc1n[nH]c2ccc(-c3cncc(OC[C@@H](N)Cc4ccccc4)c3)cc12 | -5.53% | –
31 | COC(=O)c1ccccc1NC(=O)c1ccc(F)cc1 | 0.65% | –
32 | NCC(=O)N1C[C@H](NC(=O)c2ccccc2)C[C@H]1C(=O)O | -0.8% | –
33 | O=c1[nH]cnc2ccccc12 | -1.07% | –
34 | O=C(O)Cc1ccc(CCNS(=O)(=O)c2ccc(Cl)cc2)cc1 | 9.85% | –
35 | COc1ccc(CNC(=O)c2sc3nc(C)cc(C)c3c2N)cc1 | 13.2% | –
36 | CN[C@H](CNC(=O)N1CCC[C@@H]([C@@H](OCCNC(=O)OC)c2cccc(Cl)c2)C1)C[C@H]1CCCOC1 | 8.55% | –
37 | CNC(=O)O[C@H]1COc2ccc(N3CCN(C4COC4)CC3)cc2[C@@H]1NC(=O)c1ccc(F)cc1 | -3.83% | –
38 | C[C@]12CC[C@H](O)CC1=CCC1C2CC[C@]2(C)C(n3cnc4ccccc43)=CCC12 (stereo partly specified) | 10.9% | –

Row | Compound | inhibition [1] | inhibition [2]
39 | COc1cc(C(=O)OCCCN2CCCN(CCCOC(=O)c3cc(OC)c(OC)c(OC)c3)CC2)cc(OC)c1OC | -3.62% | –
40 | COc1cc(Br)c(S(=O)(=O)Nc2ccc(C(F)(F)F)c(O[C@@H]3CCN(C)C3)c2)cc1OC | -1.99% | –
41 | Cc1ccc(S(=O)(=O)Nc2nc3ccccc3nc2Nc2ccc3nsnc3c2)cc1 | 1.65% | –
42 | NC(Cn1ccc(=O)n(Cc2ccccc2C(=O)O)c1=O)C(=O)O (stereo unspecified) | -9.78% | –
43 | OC[C@H]1NCC[C@@H](O)[C@@H]1O | -1.49% | –
44 | NC(=O)c1ccc([N+](=O)[O-])cc1Cl | 3.17% | –
45 | O=C(Nc1cc2cc[nH]c2cn1)c1ccccc1 | 97.7% | –
46 | O=C(O)c1cccc(-c2noc(-c3ccccc3F)n2)c1 | 99.8% | –
47 | CCOC(=O)COc1ccc2c(=O)cc(-c3ccccc3)oc2c1 | -3.12% | –
48 | CCN(CC)c1ccc(C(=C2C=CC(=[N+](CC)CC)C=C2)c2ccccc2)cc1 | 58.6% | –
49 | O=C(c1ccccc1)c1ccc2n1CCC2C(=O)O (stereo unspecified) | 75.8% | –
50 | CC1(C)OC[C@H](NC(=O)Nc2ccc(Br)cc2Br)[C@H](c2ccccc2)O1 | -0.73% | –
51 | O=C(/C=C/c1ccc2c(c1)OCO2)N1CCCCC1 | 67.8% | –
52 | COc1cccc(NC(=O)/C=C/c2ccc(Cl)cc2)c1 | 91.8% | –
53 | COc1ccc2[nH]c(C(=O)c3ccccc3)cc2c1 | 73.2% | –
54 | C=CC(C)(O)CCC=C(C)C (stereo unspecified) | 1.97% | –
55 | O=C(NC1CCC1)c1ccc(C#Cc2cccc(F)c2)nc1 | 24.9% | –
56 | N=C(N)c1ccc(/N=N/Nc2ccc(C(=N)N)cc2)cc1 | -8.86% | –
